# According to paper PMC12215968:
# Tests used:
# [1] = biological target: Heat shock-related 70 kDa protein 2 (UniProt P54652); assay: cross-linking mass spectrometry
# [2] = biological target: Heat shock protein 105 kDa (UniProt Q92598); assay: cross-link between two proteins; cross-linking mass spectrometry
# Histone H2B type 1-L = Histone H2B type 1-L (UniProt Q99880); assay: cross-linking mass spectrometry
# Nucleobindin-1 = Nucleobindin-1 (UniProt Q02818); assay: cross-linking mass spectrometry
# 14-3-3 protein epsilon = 14-3-3 protein epsilon (UniProt P62258); assay: cross-link between two proteins; cross-linking mass spectrometry
# [3] = biological target: 26S proteasome non-ATPase regulatory subunit 1 (UniProt Q99460); assay: as above
# [4] = biological target: 26S proteasome regulatory subunit 10B (UniProt P62333); assay: as above
# [5] = biological target: 26S proteasome regulatory subunit 7 (UniProt P35998); assay: as above
# [6] = biological target: ATP synthase F(1) complex subunit alpha, mitochondrial (UniProt Q03265); assay: as above
# [7] = biological target: ATP synthase F(1) complex subunit gamma, mitochondrial (UniProt Q91VR2); assay: as above
# [8] = biological target: Creatine kinase U-type, mitochondrial (UniProt P12532); assay: as above
# [9] = biological target: Elongation factor 1-alpha 2 (UniProt Q05639); assay: as above
# [10] = biological target: Heterogeneous nuclear ribonucleoprotein A1-like 2 (UniProt Q32P51); assay: as above
# [11] = biological target: NADH dehydrogenase [ubiquinone] 1 beta subcomplex subunit 5, mitochondrial (UniProt Q9CQH3); assay: as above
# Septin-10 = Septin-10 (UniProt Q9P0V9); assay: as above
# Tubulin beta-2B chain = Tubulin beta-2B chain (UniProt Q9BVA1); assay: as above
substance,measurement,setting,value
"Heat shock 70 kDa protein 4, P34932",listed as a hit,[1],yes
same,listed as a hit,[2],yes
"Non-histone chromosomal protein HMG-14, P05114",listed as a hit,Histone H2B type 1-L,yes
"Nucleobindin-2, P80303",listed as a hit,Nucleobindin-1,yes
"14-3-3 protein sigma, P31947",listed as a hit,14-3-3 protein epsilon,yes
"Proteasome subunit alpha type-4, P25789",listed as a hit,[3],yes
"Proteasome subunit alpha type-6, P60900",listed as a hit,[4],yes
"26S proteasome non-ATPase regulatory subunit 7, P51665",listed as a hit,[4],yes
"Proteasome subunit alpha type-7, O14818",listed as a hit,[5],yes
"ATP synthase F(1) complex subunit epsilon, mitochondrial, P56382",listed as a hit,[6],yes
"ATP synthase F(1) complex subunit alpha, mitochondrial, Q03265",listed as a hit,[7],yes
"Creatine kinase B-type, P12277",listed as a hit,[8],yes
"Elongation factor 1-beta, P24534",listed as a hit,[9],yes
"Heterogeneous nuclear ribonucleoprotein A0, Q13151",listed as a hit,[10],yes
"NADH dehydrogenase [ubiquinone] 1 subunit C2, Q9CQ54",listed as a hit,[11],yes
"Septin-7, Q16181",listed as a hit,Septin-10,yes
"Tubulin-specific chaperone A, O75347",listed as a hit,Tubulin beta-2B chain,yes
